In PubChem BioAssay AID488857 (Sanford-Burnham Center for Chemical Genomics, 2010):
Among all 1,400 compounds or so, about 560 (40%) were called active.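 Rule for the calls: active = mean inhibition over duplicate tests at 10 µM above 50%; inactive = the rest.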 So high a share suggests a set chosen from earlier hits. The list shows a part of the results.

assay: ASC/caspase-1 reporter retest in S. cerevisiae at one dose, specificity check for NALP1 project (AID 488857); details: S. cerevisiae ASC/Caspase-1, beta-galactosidase luminescence, 24 h; at 10 µM; active compounds read high

SMILES	inhibition
Cc1csc(NC(=O)CCc2ccc(S(=O)(=O)N3CCOCC3)cc2)n1	40.8% (inactive)
O=C1c2ccsc2SCCN1Cc1c(Cl)cccc1Cl	56.2% (active)
Cc1ccc(NC(=O)CSC2=Nc3ccccc3C3CC=NN23)c(C)c1 (configuration not stated)	56.6% (active)
O=C1CC(c2cccc(Cl)c2)CC(O)=C1C=Nc1cccc(Cl)c1 (configuration not stated)	53.5% (active)
O=S(=O)(CC(CN1CCCCC1)N1CCCCC1)c1ccc2ccccc2c1 (configuration not stated)	59.8% (active)
O=C(NCc1cccs1)c1csc2ccccc12	57.2% (active)
O=C(NCCCn1ccnc1)c1ccc(Br)o1	24.1% (inactive)
COc1ccc(CCNC(=O)C2CCN(S(=O)(=O)c3ccc(Cl)cc3)CC2)cc1OC	23.4% (inactive)
CSc1ccc(C(=O)C2CCCN(C(=O)c3ccc4c(c3)no[n+]4[O-])C2)cc1 (configuration not stated)	19.9% (inactive)
Cc1cc(N2C(=O)C=CC2=O)c([N+](=O)[O-])cc1C	3% (inactive)
O=S(=O)(/N=C/c1c(O)ccc2ccccc12)c1cccs1	20.6% (inactive)
CCOC(=O)c1ccc(NC(=O)c2nccnc2C(=O)O)cc1	38.5% (inactive)
Cc1ccc(NC(=O)N(C2CCCCC2)C(C)c2cccnc2)cc1C (configuration not stated)	48.4% (inactive)
CCOC(=O)N1CCC(=NNS(=O)(=O)c2cccc([N+](=O)[O-])c2)CC1	31.6% (inactive)
Cc1ccc2oc(-c3ccc(NC(=O)c4cccnc4)cc3)nc2c1	46.7% (inactive)
O=C(CN1CCCCC1)Nc1nc(-c2ccc(F)c(F)c2)cs1	55.9% (active)

SMILES	inhibition
Cc1nc2c(ccc3c2ccc2nc(C)sc23)s1	38.2% (inactive)
CCn1c(N2CCN(C(=O)C34CC5CC(CC(C5)C3)C4)CC2)nc2ccccc21	54.5% (active)
CCN(CC)S(=O)(=O)c1ccc(NS(=O)(=O)c2cccs2)cc1	29.6% (inactive)
COc1ccc(C(CCNCc2ccccc2F)c2ccc(F)cc2)cc1 (configuration not stated)	45.1% (inactive)
Cc1ccc(C(=O)NCCc2cccc(Cl)c2)cc1[N+](=O)[O-]	73.5% (active)
O=C1N/C(=N\N=C\c2cccnc2)SC1Cc1ccc(SC(F)F)cc1 (configuration not stated)	29.8% (inactive)
Nc1c(C(=O)NCc2ccc3c(c2)OCO3)nnn1-c1ccc(OC(F)(F)F)cc1	48.9% (inactive)
O=C(O)/C=C/C(=O)OC1CC2CCC1C2 (configuration not stated)	23.1% (inactive)
CC[n+]1c(/C=C/c2ccc(N(C)C)cc2)ccc2ccccc21	96.5% (active)
O=c1c2c(C(F)(F)F)cc(C(F)(F)F)nc2[nH]n1-c1ccccc1	33% (inactive)
CN1CCN(C2=C(Cl)C(=O)N(CCc3ccccc3)C2=O)CC1	47.1% (inactive)
OC(COCc1ccc2c(c1)OCO2)CN1CCN(Cc2ccccc2)CC1 (configuration not stated)	35.2% (inactive)
Cc1ccsc1/C=N/n1c(-c2ccccn2)n[nH]c1=S	54.9% (active)
Cc1c(Cl)cccc1NC(=O)c1cccc(OC(F)F)c1	68.8% (active)
Cc1ccc2nc(NC(=O)c3ccc4ncsc4c3)sc2c1	12.6% (inactive)
COc1ccc(OCCCC(=O)NCCc2ccccc2)cc1	51.9% (active)
